RORg inh: ROR gamma (mouse) transcription inhibition; P51450; Potency, µM (highest dose often 53.6 µM), inactives show top-dose activity change, negative = inhibition, usual class: inhibitors; 310,000 compounds, 5.4% hits; Drosophila S2 Gal4-RORgamma UAS-luciferase reporter, 20 h; further: nearly all actives have a fitted effect of over 60% in size
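In this cell-based reporter format, copper sulfate (700 uM final) drives Gal4–ROR gamma fusion expression from a metallothionein promoter in Drosophila Schneider cells; compounds preincubated 1 hr, reporter read after 20 hr at ambient temperature.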
DT40 TDP1 CPT: growth inhibition of DT40 Tdp1-/-;hTDP1 cells with camptothecin (screen for TDP1 inhibitors); AID 686979; chicken DT40 Tdp1-/-;hTDP1 cells + 20 nM CPT, ATP luminescence, 48 h; Potency, µM (doses to about 46.2 µM), without a hit: at the highest dose activity change, negative = growth inhibition, hits mostly inhibitors; 420,000 compounds, 12% hits; further: nearly all actives have a fitted effect of over 55% in size
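Chicken DT40 Tdp1-/- cells complemented with human TDP1, 400 cells/well, exposed to compounds plus 20 nM camptothecin for at least 48 h at 37 C; viability read as ATP content by CellTiter-Glo luminescence.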
Gal4-VP16 FLuc: counter-screen for ROR gamma inhibitors: Gal4-VP16 reporter. Drosophila S2 Gal4-VP16 UAS-luciferase, luminescence, 20 h. Potency, µM (top dose mostly 53.6 µM), without a hit: at the highest dose activity, negative = inhibition, actives largely listed as inhibitors. 310,000 compounds, 3.5% hits. AID 2546;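 further: Gal4-VP16 expression switched on by copper sulfate through the metallothionein promoter; nearly all actives have a fitted effect of over 50% in size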
TDP1 block: blocks human tyrosyl-DNA phosphodiesterase 1; Potency, µM (titrated, usually from 130 µM), inactives show at the highest dose activity change, negative = inhibition, most hits filed as inhibitors; recombinant TDP1, AlphaScreen DNA substrate cleavage; 350,000 compounds, 0.28% hits; further: nearly all actives have a fitted effect of over 40% in size
Target sequence (Q9NUW8 whole entry, looked up): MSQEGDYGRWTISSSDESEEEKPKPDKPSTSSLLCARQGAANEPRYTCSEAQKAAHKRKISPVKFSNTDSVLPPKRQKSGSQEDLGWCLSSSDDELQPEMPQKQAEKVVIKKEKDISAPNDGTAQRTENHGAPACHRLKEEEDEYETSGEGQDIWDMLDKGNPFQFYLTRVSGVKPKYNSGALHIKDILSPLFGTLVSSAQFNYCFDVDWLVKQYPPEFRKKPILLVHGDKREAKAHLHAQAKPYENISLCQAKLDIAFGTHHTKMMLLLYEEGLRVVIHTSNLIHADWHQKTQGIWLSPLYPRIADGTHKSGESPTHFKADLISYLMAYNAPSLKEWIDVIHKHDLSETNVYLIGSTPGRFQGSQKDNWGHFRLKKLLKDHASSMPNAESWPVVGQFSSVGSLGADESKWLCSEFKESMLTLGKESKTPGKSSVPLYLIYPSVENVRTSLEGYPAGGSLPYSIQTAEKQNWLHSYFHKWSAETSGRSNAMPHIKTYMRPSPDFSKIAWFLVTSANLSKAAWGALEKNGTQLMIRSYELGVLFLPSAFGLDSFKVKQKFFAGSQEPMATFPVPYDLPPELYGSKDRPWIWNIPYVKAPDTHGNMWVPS
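Recombinant human Tdp1 (E. coli-expressed, 1 nM final) preincubated with compounds 15 min at room temperature, then 5'-biotin/3'-phosphotyrosine-FITC DNA substrate (15 nM final) added for 5 min. AlphaScreen beads (10 ug/ml final) added 10 min; cleavage lowers signal.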
TDP1 cell noCPT: qHTS for Inhibitors of human tyrosyl-DNA phosphodiesterase 1 (TDP1): qHTS in cells in absence of CPT. AID 686978, 2013. Potency, µM (doses to about 46.2 µM), without a hit: at the top dose activity change, negative = growth inhibition, hits mostly inhibitors. 420,000 compounds, 15% hits. DT40 Tdp1-/- hTDP1 cells, no CPT, ATP luminescence, 48 h; further: nearly all actives have a fitted effect of over 55% in size
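Readout: luminescence from CellTiter-Glo after 30 min in the dark at RT. Cells: DT40 Tdp1-/- with stable hTDP1, 400/well. Exposure: compounds alone, ≥48 hr, 37 °C.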
* = called active by the depositor; ? = inconclusive; / = not tested or not shown; [ ] = another dose, or the depositor's remark. This is a sample that favours compounds with a hit; in the whole collection about 19% have one here. The call rests on the fitted dose curve; in most records, active means well fitted curve in the direction sought with a large enough effect; inconclusive means small, poorly fitted or top-dose-only effect, or another doubt; inactive means no such curve, though single readings can be large; an effect the other way counts as inactive or inconclusive. On the % scale 0 is the no-effect control and ±100 the full control effect; potency means the concentration at half of the fitted maximal effect.

SMILES	RORg inh	DT40 TDP1 CPT	Gal4-VP16 FLuc	TDP1 block	TDP1 cell noCPT
COC(=O)C1=C(C)N(CCc2ccccc2)C(=O)C1	-25%	?	25%	2%	?
O=C(NNc1nc(-c2ccc(F)cc2)cs1)c1ccccc1	5µM*	2.6µM*	?	9%	4.1µM*
CC(=O)Nc1ccc(NC(=S)NC(=O)c2oc3ccccc3c2C)cc1	14%	-14%	-8%	5%	?
COc1ccc(OC)c(NC(=O)c2c(NCc3sccc3C)sc3c2CCCCC3)c1	/	7.3µM*	/	10%	2.6µM*
CCCCN(C)CCNC(=O)c1nn(-c2ccc(OC)c(Cl)c2)c(=O)c2c1c1ccccc1n2C	/	?	/	2%	18µM*
Cc1nccc(-c2cccc(NC(=O)Nc3ccc(Cl)cc3)c2)n1	-1%	-16%	0%	0%	?
CSc1ccccc1-c1cnc(NC(C)=O)cn1	/	2.6µM*	/	/	-47%
Cc1cc(O)c(NC(=S)NC(=O)c2ccc(-c3ccc(Cl)cc3)o2)cc1C	3.2µM*	?	5µM*	11%	21µM*
CCOC(=O)c1sc(NC(=O)/C=C/c2cnn(CC)c2C)c(C(=O)OCC)c1C	13%	?	?	-1%	21µM*
CCCCN1C(C(=O)Nc2cc(C)on2)=C(O)c2ccccc2S1(=O)=O	2%	6%	7%	/	-20%
Brc1ccc(C2=Nc3cccc4cccc(c34)N2)o1	-26%	6.5µM*	3%	3%	8.2µM*
CCOC(=O)[C@]12CCCC=C1N(Cc1ccc3c(c1)OCO3)C(=O)[C@H](CC(=O)NCc1cccc(C(F)(F)F)c1)C2	/	?	/	/	16µM*
Cc1c(NC(=O)/C=C/c2cn(-c3ccccc3)nc2-c2ccc(F)cc2)c(=O)n(-c2ccccc2)n1C	19%	15µM*	-5%	-2%	?
CCN(CC)C(=O)c1sc(NC(=O)c2c(OC)cccc2OC)c(C#N)c1C	26%	15%	-6%	6%	-6%
CCOc1ccc(NC(=O)Cn2c(=O)n(-c3ccccc3)c(=O)c3ccc(C(=O)NCc4ccc5c(c4)OCO5)cc32)cc1	/	21µM*	/	0%	21µM*
Cc1cccc(NC(=O)CS(=O)(=O)c2c[nH]c3ccccc23)c1C	-116%	-10%	-87%	6%	-21%
Cc1ccc(S(=O)(=O)N2CCOCC2)cc1N/N=C(\C#N)c1nc2ccccc2[nH]1	?	?	12%	3%	26µM*
Cc1cc(C)c(C)c(S(=O)(=O)N2CCN(C(=O)CCc3nc4ccccc4c(=O)[nH]3)CC2)c1C	?	?	-7%	2%	-25%
CCN(C(=O)COC(=O)c1cc2c(s1)CCC(C)C2)c1c(N)n(Cc2ccccc2)c(=O)[nH]c1=O (configuration not stated)	/	16µM*	/	/	?
Cn1c(-c2ccc(F)cc2)cnc1NCc1ccccc1	-31%	?	-1%	3%	?
CCOc1ccccc1NC(=O)c1cc2c(Cl)nc3ccccc3c2s1	/	13%	/	6%	-3%
Cc1ccc(NC(=O)CN2C(=O)NC(Cc3c[nH]c4ccccc34)C2=O)cc1S(=O)(=O)N1CCCCC1 (configuration not stated)	9%	21µM*	2%	5%	21µM*
Cc1noc(C(=O)NCc2ccccc2)c1Cl	16%	-15%	0%	4%	-2%
Cc1ccc(C(=O)C(C)Oc2cccc(NC(=O)c3ccco3)c2)cc1 (configuration not stated)	?	?	-7%	8%[56.1 µM]	26µM*
COc1ccc(-c2cc3ccccc3oc2=O)cc1	/	-11%	/	/	-15%
SMILES	RORg inh	DT40 TDP1 CPT	Gal4-VP16 FLuc	TDP1 block	TDP1 cell noCPT
Cc1ccc2c(CNCc3ccc(C)o3)c(C(=O)O)n(Cc3ccc(F)cc3)c2c1	/	?	/	0%	16µM*
O=C(c1cccc(Cl)c1)N1CCN(c2ncccn2)CC1	5%	3%	-7%	/	17%
COc1ccc(-c2oc3cc(OC)c(OC(C)=O)c(OC)c3c(=O)c2OC)cc1OC(C)=O	?	?	-3%	8%	?
COc1ccc(C(=O)NCc2ccc3c(c2)CCO3)cc1	-6%	-3%	-8%	6%	-13%
C[C@H](CO)N1C[C@H](C)[C@H](CN(C)S(=O)(=O)c2ccccc2)OCc2ccccc2-c2c(n(C)c3ccccc23)C1=O	/	-20%	/	/	-14%
Cc1onc(-c2ccccc2)c1C(=O)Nc1nnc(COc2ccc(Cl)cc2)s1	?	5.8µM*	-18%	-1%	8.2µM*
COc1ccc(-c2nc(C#N)c(NCCc3ccccc3)o2)cc1	101%	15µM*	7%	0%	14µM*
N#Cc1ccc(C23CC4(C2)[C@H](CN(Cc2ccc(C(F)(F)F)cc2)[C@@H]4c2ccccc2)C3c2ccc(C(F)(F)F)cc2)cc1 (some centres not stated)	-11%	?	-7%	6%	21µM*
c1ccc(-c2ccccc2OCc2nnc3n2CCC3)cc1	-1%	-15%	16%	1%	?
Cc1ccc(N2CCCn3c2cc(C)c(C#N)c3=O)cc1Cl	-1%	-25%	2%	-5%	?
CCCCCCN1CCN(C2CN(Cc3cn(Cc4cc(C)cc(C)c4)nn3)S(=O)(=O)C2)CC1 (configuration not stated)	/	?	/	/	16µM*
COc1ccccc1CNC(=O)CN1C(=O)CCn2nc(-c3ccccc3)cc21	/	?	/	6%	?
Oc1[nH]c2ccc(Br)cc2c1N=NC(=S)N1CCOCC1	1.6µM*	0.73µM*	1.6µM*	11%	0.73µM*
COC(=O)CC1Oc2ccc(F)cc2-n2cc(-c3ccc(C)cc3)nc21 (configuration not stated)	/	9.2µM*	/	5%	7.3µM*
COc1ccc2c(c1)c(=O)c(C(=O)c1ccc(C)cc1)cn2Cc1ccccc1F	/	?	/	5%	?
Cc1nc2scc(-c3ccccc3)c2c(=O)o1	-2%	-7%	1%	-3%	-18%
CCN1C(=O)c2cccc3c(S(=O)(=O)Nc4ccccc4OC)ccc1c23	-23%	12µM*	?	6%	15µM*
O=C(/C=C(\O)c1ccccc1)C(=O)NNC(=O)c1ccccc1[N+](=O)[O-]	11%	-12%	?	/	0%
Cc1ccc(C)n1Cc1ccccc1Cl	-7%	2%	-3%	-3%	-13%
COc1ccc(-c2cc(C(F)(F)F)n3nc(C)c(-c4ccccc4)c3n2)cc1OC	/	-13%	/	-1%	-25%
